Test results: PubChem BioAssay (NCI)
Values joined by “and” are separate entries in the source; they are usually repeats but may differ in a detail not shown here. Equal values may be shown once. About 79,000 compounds went through this panel and 15% of them were active in at least one assay; those are over-represented in the sample as a whole. Rule as the data show it: active = growth inhibition above about 70%; inactive = the rest.

What was measured:
[1] = NCI Yeast Anticancer Drug Screen. Data for the rad50 strain (AID 155);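 also: 0% = growth of vehicle-only cultures of the same strain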; details: S. cerevisiae rad50 strain growth inhibition, stronger effect = higher value; at 50.0 µM unless noted
How it was run: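 Cells are treated with compound, grown, and their growth is then scored against vehicle-only cultures of the same repair-deficient yeast strain.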

[2] = NCI Yeast Anticancer Drug Screen. Data for the mec2-1 strain (AID 157); details: S. cerevisiae mec2-1 strain, stronger effect = higher value; at 50.0 µM unless noted
How it was run: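 Each compound was tested on mec2-1 yeast, a strain altered in DNA damage repair or cell cycle control. Growth inhibition is reported relative to vehicle.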

[3] = NCI Yeast Anticancer Drug Screen. Data for the sgs1 mgt1 strain (AID 161);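 also: 0% = growth of cultures given vehicle only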; details: S. cerevisiae sgs1 mgt1 strain, stronger effect = higher value; at 50.0 µM unless noted
How it was run: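 Read-out: growth inhibition vs vehicle controls. Cells: mutant yeast strain deficient in DNA damage repair.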

[4] = NCI Yeast Anticancer Drug Screen. Data for the cln2 rad14 strain (AID 165);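 also: 0% = growth equal to vehicle treated cultures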; details: S. cerevisiae cln2 rad14 strain, stronger effect = higher value; at 50.0 µM unless noted
How it was run: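 Test compounds were added to cln2 rad14 yeast cultures; inhibition of growth was then determined by comparison with vehicle treatment.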

[5] = NCI Yeast Anticancer Drug Screen. Data for the bub3 strain (AID 167); details: S. cerevisiae bub3 mutant strain, stronger effect = higher value; at 50.0 µM unless noted
How it was run: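 Part of a panel of yeast mutants defective in DNA damage repair or cell cycle regulation. Each strain is grown with compound, and inhibition is calculated relative to solvent-treated cultures.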

[6] = NCI Yeast Anticancer Drug Screen. Data for the mlh1 rad18 strain (AID 175); details: S. cerevisiae mlh1 rad18 strain growth inhibition, stronger effect = higher value; at 50.0 µM unless noted
How it was run: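 Inhibition values reflect reduced growth of mutant yeast versus vehicle-treated controls following compound exposure; the mutations affect DNA damage repair.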

Measured: growth inhibition

Cc1cc(N(CCC#N)CCC#N)ccc1/C=N/NC(=O)c1ccccc1
inactive: [1] 6.1% | [2] -2.35% | [3] -10.1% | [4] 6.3% | [5] 5.95% | [6] -47.5%

COc1cc(C(=O)NNC(=O)c2ccc(Cl)c(Cl)c2)cc(OC)c1OC
inactive: [1] 24.4% | [2] 33.9% | [3] 20.5% | [4] 18.4% | [5] 33.3% | [6] 34.9%

C/C(=C\c1ccccc1)c1ccccn1
inactive: [1] -2.25% and -1.9% | [2] -4.6% and -17.4% | [3] -6.25% and 10.8% | [4] -68.8% and -22.6% | [5] -19.1% and 15.2% | [6] -7.4% and 8.3%

Fc1cccc(C(Nc2nncs2)Nc2nncs2)c1F
inactive: [1] 5.5% | [2] 8.95% | [3] 29.8% | [4] -1.2% | [5] 5.15% | [6] 28.2%

O=C(O)/C=C(/CC(=O)O)C(=O)O
inactive: [1] -34.9% | [2] -11.3% | [3] -17.2% | [4] 0.35% | [5] -27.8% | [6] -7.45%

CC(=O)C[n+]1ccccc1
inactive: [1] -9.85% | [2] -9% | [3] -1.75% | [4] 3.75% | [5] 15.6% | [6] 14.2%

Cn1nnnc1NCc1ccccc1
inactive: [1] -2.55% | [2] 5.35% | [3] -5.85% | [4] -24.6% | [5] -2% | [6] 5.15%

CC(C)NC(=O)OCc1c(COC(=O)NC(C)C)c(-c2ccccc2)n(C)c1-c1ccccc1
inactive: [1] 12.6% | [2] 2.05% | [3] 6.05% | [4] -5.7% | [5] 1.85% | [6] 32.8%

O=C(CCCN1CCC2(CC1)CC(=O)N(N1CCOCC1)C2=O)c1ccc(F)cc1
inactive: [1] -4.65% | [2] 6.1% | [3] 2.75% | [4] 4.5% | [5] -3.4% | [6] 14.9%

COc1c(OC(C)=O)ccc(/C=C2\N=C(C)OC2=O)c1[N+](=O)[O-]
inactive: [1] -8.3% | [2] -4.75% | [3] 5.25% | [4] 16.5% | [5] 11.1% | [6] 9.2%

CCOC(=O)C1(C#N)C(C#N)(C#N)C1(CC)CC (stereo not given)
inactive: [1] -11.2% | [2] 19.6% | [3] -1.55% | [4] 10.3% | [5] -6.4% | [6] -20.8%

COC1=Nc2ccccc2N2CCN=C12
inactive: [1] 4.55% | [2] -23.6% | [3] -8.7% | [4] -1.35% | [5] -8.75% | [6] -12.8%

CCOC(=O)/C(SC#N)=C(/N)N1CCCC1
inactive: [1] -12.2% | [2] -43.8% | [3] -4% | [4] 9.95% | [5] 0.75% | [6] -14.2%

O=[N+]([O-])c1c[nH]c2ncnc(Cl)c12
inactive: [1] 4.25% | [2] 0.6% | [3] 0.35% | [4] -6.8% | [5] -3% | [6] 6.8%

O=C(O)COc1ccc([N+](=O)[O-])cc1[N+](=O)[O-]
inactive: [1] 20.9% | [2] 14% | [3] 22.4% | [4] 7.95% | [5] 3.95% | [6] 16.6%

C=C(C)c1ccc(C(C)C)cc1
inactive: [1] -38.5% | [2] -40.1% | [3] -24.6% | [4] 4.55% | [5] -13.6% | [6] -3.25%

CC1(C)COC(c2ccc3c(c2)OCO3)N1 (stereo not given)
inactive: [1] 0.5% | [2] -8.45% | [3] -5.7% | [4] -19.6% | [5] -9.75% | [6] 0.6%

O=[N+]([O-])c1cnccc1/C=C\c1ccccc1
inactive: [1] 4.5% | [2] 3.15% | [3] -2.1% | [4] -35.9% | [5] -5.7% | [6] 12%

CNc1cc(C(C)C)ccc1C
inactive: [1] 4.1% | [2] 8.75% | [3] 10.7% | [4] 0.85% | [5] 17.1% | [6] 3.25%

C/C(CCC(CC(=O)O)C(C)C)=N\NC(N)=O (stereo not given)
inactive: [1] -5.85% | [2] 1.8% | [3] -6.65% | [4] -35.9% | [5] -27.4% | [6] 4.65%
